Screening data deposited in PubChem BioAssay by National Center for Advancing Translational Sciences (NCATS).
GLP1R inv ag – qHTS of GLP-1 Receptor Inverse Agonists (Inhibition Mode); HEK293 GLP-1R CRE-luciferase, luminescence, 24 h; GLP-1R form is constitutively active; 1.6% of 410,000 active; AID 624417, 2012; Potency, µM (doses to about 38.3 µM), most hits filed as inhibitors; Glucagon-like peptide 1 receptor (Homo sapiens), P43220; note: nearly all actives have a fitted effect of over 55% in size
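GLP-1R inverse agonism mode: basal reporter luminescence in engineered HEK293 cells measured after one day of compound exposure at 37 deg C, with a 12 min room-temperature detection step.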
GLP1R cytotox – qHTS of GLP-1 Receptor Inverse Agonists: Cytotox Screen; HEK293 cAMP-luciferase reporter cells, luminescence, 24 h; Potency, µM (highest dose often 38.3 µM), actives largely listed as inhibitors; 0.13% of 410,000 active; AID 624418, 2012;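 note: loss of luciferase light is scored as toxicity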
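Luminescence readout: signal drop marks cytotoxicity. Plated cells grew 12 h at 37 °C, 5% CO2, received 23 nL compound for 24 h, then got luciferase reagent, read after 12 min at RT.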
GLP1R ag – qHTS of GLP-1 Receptor Agonists. HEK293 GLP-1R CRE-luciferase, luminescence, 4-6 h; cells express a hypersensitive GLP-1R form. Potency, µM (doses to about 45.6 µM), most hits filed as activators. 0.007% of 380,000 active. AID 624172, 2012
PTHR1 agonist – qHTS for PTHR1 Agonists: Primary Screen; Parathyroid hormone/parathyroid hormone-related peptide receptor (Homo sapiens), Q03431; HEK293 GP2 PTHR1 cells, GloSensor cAMP luminescence, 1 h; Potency, µM (series often up to 115 µM), actives largely listed as activators; 0.075% of 410,000 active; note: nearly all actives have a fitted effect of over 55% in size
Target sequence (Q03431 whole entry, looked up): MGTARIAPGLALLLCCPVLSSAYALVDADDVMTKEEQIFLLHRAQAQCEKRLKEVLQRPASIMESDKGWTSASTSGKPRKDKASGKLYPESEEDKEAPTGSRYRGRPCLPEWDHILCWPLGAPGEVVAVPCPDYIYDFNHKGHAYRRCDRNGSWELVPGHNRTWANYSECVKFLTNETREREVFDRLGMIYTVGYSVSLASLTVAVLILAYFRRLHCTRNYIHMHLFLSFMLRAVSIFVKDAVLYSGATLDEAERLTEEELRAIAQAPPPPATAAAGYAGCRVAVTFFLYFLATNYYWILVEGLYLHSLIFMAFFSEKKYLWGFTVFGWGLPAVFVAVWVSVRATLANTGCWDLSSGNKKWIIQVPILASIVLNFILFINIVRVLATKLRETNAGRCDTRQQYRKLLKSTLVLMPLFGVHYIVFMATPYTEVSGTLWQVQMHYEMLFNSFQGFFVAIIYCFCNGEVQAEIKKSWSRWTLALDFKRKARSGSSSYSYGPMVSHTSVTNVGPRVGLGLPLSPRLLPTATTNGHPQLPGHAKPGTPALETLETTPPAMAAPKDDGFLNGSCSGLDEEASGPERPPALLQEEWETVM
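HEK-293-derived GP2 cells expressing PTHR1 and a GloSensor cAMP reporter, 3,000/well, plated overnight, given luciferin plus IBMX (each 0.5 mM as added) for 1 h at 37 °C, then compound for 1 h at 37 °C. Luminescence was read after 15 min at room temperature.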
Large screens that a line does not name were inactive. Compounds with a hit are over-represented: about 1.7% of the library has one in this group of screens. Calls come from the whole dose curve; as a rule, active = well fitted curve in the direction sought with a large enough effect; inconclusive = small, poorly fitted or top-dose-only effect, or another doubt; inactive = no such curve, though single readings can be large; an effect the other way counts as inactive or inconclusive.

Fc1ccc2[nH]c3c(c2c1)CN(C(=S)NCc1ccccc1)CC3	GLP1R inv ag 5.01µM
O=C1[C@H]2[C@@H](c3ccccc3)N[C@]3(CCCN(Cc4ccccc4)C3=O)[C@H]2C(=O)N1Cc1ccccc1	none
Cc1cccc(NC(=S)N/N=C2/CCCCc3ccccc32)c1	GLP1R inv ag inconclusive
CC(C)N1[N]C(=C2C=c3cc(O)ccc3=N2)c2c(N)ncnc21	none (no result: GLP1R inv ag, GLP1R cytotox, PTHR1 agonist)
CCC(C)(C)C1CCC2(CC1)NC(=O)N(CC(=O)N(C)CCOc1ccc(Cl)cc1)C2=O (stereo not given)	none
C[C@@H]1CN([C@H](C)CO)C(=O)Cc2cc(NS(=O)(=O)c3ccc(Cl)cc3)ccc2O[C@H]1CN(C)Cc1ccc(C(F)(F)F)cc1	GLP1R inv ag 10µM
CCOc1ccc(NC(=O)CSc2nc(-c3ccccc3)c3cc(OCC)ccc3n2)cc1	none (no result: GLP1R ag)
CCOc1ccc(OCC)c(NC(=O)CN2CCN(c3cc(C)ccc3C)CC2)c1	GLP1R inv ag 13µM, GLP1R cytotox inconclusive
O=C(O)c1ccc(N/N=C/c2c[nH]c3ccccc23)cc1	GLP1R inv ag 5.62µM
O=C(CSc1nc(-c2ccccc2)no1)N1CCCCC1	none (no result: GLP1R ag)
CCCCCC(=O)N1C[C@H](O)[C@@H](n2cc(-c3ccc(F)cc3)nn2)C[C@@H]1c1ccc(C)cc1	GLP1R inv ag 10µM
Cc1ccc(NS(=O)(=O)c2ccc(OCC(=O)Nc3cccc([N+](=O)[O-])c3)c(C)c2)cc1	GLP1R inv ag 10µM
CC12CCC(C(=O)n3c1nc1ccccc13)C2(C)C (stereo not given)	GLP1R inv ag 1.6µM, PTHR1 agonist inconclusive
Cc1ccc2c(Br)cc(Br)c(O)c2n1	none (no result: GLP1R inv ag, GLP1R cytotox, PTHR1 agonist)
Cc1ccc(SCc2c(C(=O)N/N=C/c3ccc4c(c3)OCO4)nnn2-c2nonc2N)cc1	none
O=S1(=O)c2ccc(Br)cc2N2CCC[C@H]2CN1Cc1ccccc1	GLP1R inv ag 3.98µM, GLP1R cytotox inconclusive
CC(C)(C)NCC(O)COc1ccccc1C(=O)CCc1ccccc1 (stereo not given)	GLP1R inv ag 11.2µM, GLP1R cytotox inconclusive
Cc1cc(=O)n(CC(=O)N2CCCCC2)c2c1c(C)nn2C	none (no result: GLP1R ag)
O=C(CS)Nc1ccccc1	none (no result: GLP1R inv ag, GLP1R cytotox, PTHR1 agonist)
Oc1c(N=NC(=S)Nc2ccccc2F)c2ccccc2n1Cc1ccccc1Cl	none
CCCCCCCCCCCCCCCCn1cc[n+](CC(C)=O)c1	GLP1R inv ag 4.5µM, GLP1R cytotox inconclusive
COc1cc(NC(=O)CCn2c(-c3ccccc3)cc(C(C)=O)c2C)cc(OC)c1	none (no result: GLP1R ag)
Cc1csc(NC(=S)NC(=O)c2ccccc2)n1	GLP1R inv ag 3.5µM, GLP1R cytotox inconclusive
Cc1ccc(-n2cc(-c3ccccc3)c3c(N4CCOCC4)ncnc32)cc1	GLP1R inv ag 3.5µM
CC(=O)Nc1ccc(S(=O)(=O)NC2CCCCCC2)cc1	none
COc1ccc(-n2nc3ccc(NC(=O)c4c(OC)cccc4OC)cc3n2)cc1	none (no result: GLP1R ag)
COCC(=O)OC/C(O)=C(\C#N)c1nc2ccccc2[nH]1	GLP1R inv ag 5.01µM, GLP1R cytotox inconclusive
O=C(Cn1cc(C(=O)C2CC2)c2ccccc21)NCc1ccc2c(c1)OCO2	GLP1R inv ag 6.3µM
CCCNC(=O)c1cccc(Cn2nc(C)c(Br)c2C)c1	GLP1R inv ag inconclusive
Cc1oc2ncn(CC(C)C)c(=O)c2c1C(=O)NCCc1ccc(Cl)cc1	none (no result: GLP1R ag)
COCCn1c(C)cc(C(=O)CSc2cc(C)c3ccccc3n2)c1C	GLP1R inv ag 13µM
C=CCC[C@@H](Cc1ccc(F)cc1)C(=O)OC[C@@H](NC(=O)[C@@H](CC=C)CC(=O)N[C@@H](CO)Cc1ccccc1)C(C)(C)C	GLP1R inv ag 10µM
COc1ccc(C(CCNCc2ccc(N(C)C)cc2)c2ccccc2OC)cc1 (stereo not given)	GLP1R inv ag 10µM, GLP1R cytotox inconclusive
O=C(Nc1ccc(Cl)c(Cl)c1)C1=Cc2ccccc2OC1	GLP1R inv ag 10µM
CN1CCN(C(CNS(=O)(=O)c2ccc(Br)cc2)c2ccc3c(c2)OCO3)CC1 (stereo not given)	GLP1R inv ag 10µM
COc1ccc(-c2cccc(NC(=O)c3ccco3)c2)nn1	none
Cc1ccc(OCCSc2nc3ccccc3n2CC(=O)N2CCOCC2)c(C)c1	none (no result: GLP1R ag)
CCN1CCN(c2ccc(N3CCN(S(=O)(=O)c4ccc(C)c([N+](=O)[O-])c4)CC3)nn2)CC1	GLP1R inv ag 1.58µM
COc1ccccc1CNCc1cc(OC)c(OC)cc1OC	none
COc1cccc(/C=N/NC(=S)NC2CC3CC2C2C=CCC32)c1O (stereo not given)	GLP1R cytotox inconclusive
CCc1ccc(NC(=O)c2cccc(N3CCCS3(=O)=O)c2)cc1	GLP1R inv ag inconclusive (no result: GLP1R ag)
N#C/C(=C(/O)COC(=O)CSc1ccc2ccccc2c1)c1nc2ccccc2[nH]1	GLP1R inv ag 7.94µM, GLP1R cytotox inconclusive
CC1=NN(C(=O)CSCc2ccccc2)C(O)(c2ccc(F)cc2)C1 (stereo not given)	GLP1R inv ag 7.9µM
O=C(Nc1ccccc1Sc1ccccc1)c1ccc(F)cc1	GLP1R inv ag 5µM
CN(C)CCNc1nc2sc3c(c2c(=O)n1CCc1ccccc1)CCCCC3	GLP1R inv ag inconclusive, GLP1R cytotox inconclusive
COCc1c(C(=O)N2CCN(Cc3c(F)cccc3Cl)CC2)oc2ccccc12	GLP1R inv ag 10µM
CC(=O)N1c2ccccc2CC1C(=O)N1CCN(c2ccccc2F)CC1 (stereo not given)	none (no result: GLP1R ag)
C[C@@H]1CN([C@@H](C)CO)C(=O)c2cc(NC(=O)c3ccccc3)ccc2O[C@@H](C)CCCCO[C@@H]1CN(C)Cc1ccc(C(F)(F)F)cc1	GLP1R inv ag 11µM
CC(=O)Nc1cc(C(=O)Nc2ccc3c(c2)N(C)C(=O)c2ccccc2S3)ccc1C	GLP1R inv ag inconclusive (no result: GLP1R ag)
CC(C)(C)OC(=O)N(Cc1ccccc1)Cc1ccccc1OCc1ccc(NC(=O)C2CCC2)cc1	GLP1R inv ag 2.8µM
Cc1ccc(C(C)C)cc1OCC(=O)NNC(=O)Nc1ccccc1	GLP1R inv ag 6.31µM
COc1ccc(C2=Nn3c(nnc3-c3ccncc3)SC2)cc1OC	GLP1R ag inconclusive
CCOC(=O)C1=C(N)Oc2cc(O)ccc2C1c1ccc([N+](=O)[O-])cc1 (stereo not given)	GLP1R inv ag 10µM
Cc1ccc(OCC(=O)N2N=C(C(F)(F)F)CC2(O)C(C)(C)C)cc1C (stereo not given)	none
Cc1ccc(NS(=O)(=O)c2ccc3nc(-c4ccccc4)[nH]c3c2)cc1Cl	GLP1R inv ag 10µM
CCN(CCCNc1ncnc2nc[nH]c12)c1cccc(C)c1	none
Cc1ccc(NC(=S)N/N=C2/CCCCc3ccccc32)cc1	GLP1R inv ag 3.5µM
C=C(C(=O)c1ccccc1)C(NC(C)(C)C)c1ccccc1 (stereo not given)	GLP1R inv ag 5µM, GLP1R cytotox 5µM
Cc1ccccc1Cn1nc(C)c(NC(=O)c2cc(CC(C)C)on2)c1C	GLP1R inv ag inconclusive
CC(Nc1nc(N2CCNCC2)nc2ccccc12)c1ccccc1 (stereo not given)	GLP1R inv ag 11.2µM, GLP1R cytotox inconclusive
CC(C)(C)OC(=O)N(Cc1ccccc1)Cc1ccc(OCc2cccc(NC(=O)C3CC3)c2)cc1	none
Cc1c(-c2ccc(Cl)cc2)c(=O)oc2c(CN3CCN(C)CC3)c(O)ccc12	none (no result: GLP1R ag)
